# TLR4-MyD88 BLA – inhibitors of human TLR4-MyD88 binding. O00206+Q99836. HeLa CL3-4 TLR4/MyD88 BLA complementation, FRET ratio. inhibition, % at 8.4 µM. actives 0.18% (n = 200,000). AID 861; in the data active = inhibition above about 25%;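 note: 0% = vehicle and 100% = reference inhibitor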
# NOD2 RIPK2 PPI – inhibitors of human NOD2-RIPK2 interaction; O43353; actives 0.38% (n = 360,000); AID 624267; CHO BLA complementation NOD2-RIPK2, CCF4 ratio; inhibition, % at 4.98 µM; in the data active = inhibition above about 21%;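 note: 0% = vehicle only and 100% = reference blocker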
# m5-HT2A agonist – mouse HTR2A agonism via beta-arrestin recruitment | CHO-K1 mHTR2A beta-arrestin complementation, luminescence; percent of 30 µM serotonin response | activation, % at 7.6 µM | actives 0.66% (n = 360,000);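 active = activation above a run cutoff, the mean activation of all tested compounds plus 3 SD, cut at about 14% in these data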;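 note: 0% = plate median of compound wells and 100% = 30 µM serotonin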
# Target sequence (P35363 whole entry, looked up): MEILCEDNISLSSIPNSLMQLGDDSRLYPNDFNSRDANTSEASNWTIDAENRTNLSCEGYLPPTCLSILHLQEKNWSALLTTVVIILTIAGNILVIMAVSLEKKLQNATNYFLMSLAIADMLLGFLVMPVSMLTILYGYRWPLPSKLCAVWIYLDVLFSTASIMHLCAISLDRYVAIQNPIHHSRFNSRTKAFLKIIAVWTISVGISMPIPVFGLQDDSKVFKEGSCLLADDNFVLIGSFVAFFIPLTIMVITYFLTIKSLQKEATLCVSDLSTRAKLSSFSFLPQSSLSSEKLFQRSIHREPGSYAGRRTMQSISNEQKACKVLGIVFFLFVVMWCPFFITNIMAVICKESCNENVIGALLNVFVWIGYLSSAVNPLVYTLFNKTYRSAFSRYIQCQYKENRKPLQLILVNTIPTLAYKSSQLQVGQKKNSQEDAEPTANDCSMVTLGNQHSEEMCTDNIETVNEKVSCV
# TMEM16A inh – blocks the mouse calcium-activated chloride channel TMEM16A. HEK293 TMEM16A/YFP iodide influx fluorescence, ionomycin. normalized B-score (activity score, 25-100; higher = stronger inhibition) at 10 µM. actives 1.2% (n = 310,000);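 active = ratio plate-corrected score three or more library SD toward inhibition, starting fluorescence score within five deviations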;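 note: score derived from kinetic fluorescence span divided by baseline fluorescence per well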
# TLR9-MyD88 inh – TLR9-MyD88 interaction inhibition. Q9NR96+Q99836. CHO BLA complementation TLR9-MyD88, CCF4 FRET ratio. inhibition, % at 4.98 µM. actives 0.21% (n = 340,000). AID 504734;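 active = inhibition above the mean over all tested compounds plus 3 SD, cut at about 21% in these data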;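 note: 0% = DMSO only wells and 100% = clavulanate BLA inhibitor control wells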
# TMEM16A act – mouse TMEM16A channel activation, primary screen | AID 623877 | HEK293 TMEM16A/YFP-H148Q/I152L, iodide quench fluorescence; stronger effect = lower value | actives 0.3% (n = 340,000) | B-score at 10 µM;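 active = fluorescence-ratio B-score plate-corrected deviation score at least 3 library SD below zero, with starting fluorescence score within 5 deviations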;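 note: channel opened by trigger with iodide after compound preincubation; score built on the fluorescence ratio of max minus min over baseline; more negative score means more quench and so TMEM16A activation or potentiation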
# TLR4 MyD88 cnf – TLR4-MyD88 interaction inhibition confirmed | shares compounds with TLR4-MyD88 BLA | HeLa CL3-4 BLA complementation, CCF4 FRET ratio | inhibition, % at 8.4 µM | actives 50% (n = 350) | AID 941;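 active = mean inhibition across three repeat runs above about 25% carried over from the earlier screen, limit read from the data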;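 note: plate controls were DMSO only for no effect and clavulanic acid blocking BLA at full dose for full effect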
# BLA inh HeLa – counter-screen for TLR4-MyD88 inhibitors: beta-lactamase reporter inhibitors; inhibition, % at 8.4 µM; shares compounds with TLR4-MyD88 BLA; HeLa BLA reporter, CCF4 FRET ratio; actives 63% (n = 350); AID 1237;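 active = mean inhibition over three repeats above about 26% taken from the earlier screen, limit read from the data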;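 note: HeLa cells stably expressing beta-lactamase reporter as counterscreen for TLR4-MyD88 inhibitors; 0% = DMSO and 100% = clavulanic acid full inhibition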
# * marks the source's active call; other numbers are inactive results; i = inactive; . = not tested or not shown. Only some compounds are listed: those with a hit (about 2.4% of all), similar ones and a draw of the others.
SMILES,TLR4-MyD88 BLA,NOD2 RIPK2 PPI,m5-HT2A agonist,TMEM16A inh,TLR9-MyD88 inh,TMEM16A act,TLR4 MyD88 cnf,BLA inh HeLa
CC(C)n1cc(CN2CCN(C)C(CCO)C2)c2ccccc21 (configuration not stated),.,-5.9,7.5,i,0.8,i,.,.
Cc1ccc(C(=O)NNC(=O)c2ccncc2)cc1[N+](=O)[O-],.,-5.1,-1.9,.,12.5,i,.,.
O=C(CN1C(=O)NC(c2ccccc2)(c2ccccc2)C1=O)NCC(=O)Nc1ccc(F)cc1,.,-4.4,-4.3,.,5.1,i,.,.
O=[N+]([O-])c1ccc(NN=C(Oc2ccccc2)c2ccc([N+](=O)[O-])cc2)cc1,.,2.0,-5.2,.,3.2,.,.,.
Cc1cccc(/C=N/NC(=O)c2ccc(NC(=O)c3ccccc3Cl)cc2)n1,.,-6.8,0.5,i,-3.8,i,.,.
COc1ccc(OC)c(-n2c(-c3cccc(O)c3)n[nH]c2=S)c1,29.8*,-5.5,4.3,i,-1.2,i,-1.9,0.5
O=S1(=O)C=C(Sc2nc3ccccc3s2)c2ccccc21,25.7*,.,.,i,.,.,12.7,-19.3
CC(OC(=O)/C=C/c1ccc2ccccc2n1)C(=O)NCc1ccccc1 (configuration not stated),.,-4.0,-3.5,i,4.1,i,.,.
CCOC(=O)C1=C(CSc2nc(-c3ccccc3)ccc2C#N)OC(N)=C(C#N)C1c1ccc(OC)cc1 (configuration not stated),26.4*,16.8,0.0,i,6.9,i,15.2,24.1
CCOC(=O)c1c(NC2=NS(=O)(=O)c3ccccc32)sc2c1CCC(C)C2 (configuration not stated),51.9*,4.5,-1.1,i,2.2,i,-1.0,15.2
CC(C)CSC1=NSC2=NC(=O)/C(=C\c3coc4ccccc4c3=O)C(=N)N12,43.2*,16.5,3.3,i,9.4,i,13.6,30.6*
O=C(COC(=O)c1c2c(nc3ccccc13)/C(=C/c1ccco1)CC2)NC1CCCC1,45.1*,1.7,-0.2,.,18.7,i,44.5*,69.1*
COc1ccc(/C=C2\CC/C(=C\c3ccc(OC)cc3OC)C2=O)c(OC)c1,32.3*,-4.8,4.8,i,11.2,i,19.3,47.2*
Cc1nn(CC(=O)NC2CC2)c(C)c1S(=O)(=O)NC(C)(C)C,.,-39.2,-5.7,.,-0.7,i,.,.
CC(=O)c1c(C)n([O-])c2cc(F)c(F)cc2[n+]1=O,28.4*,10.3,9.9,i,5.0,i,25.7*,12.0
COc1ccc(-c2nnn(CC(=O)NCc3ccc4c(c3)OCO4)n2)cc1OC,-6.0,2.0,0.2,i,-0.2,i,.,.
O=C(/C=C/c1ccc(N2CCC(c3ccccc3)=N2)cc1)c1ccccc1,37.5*,.,.,i,.,.,19.1,12.1
CCOC(=O)c1c(C)[nH]c(C(=O)N/N=C\c2ccccc2O)c1C,2.6,2.2,-2.3,i,2.8,i,.,.
COc1ccc([N+](=O)[O-])cc1NC(=O)c1cncc(Br)c1,-7.3,-11.0,-4.2,i,10.9,i,.,.
COC(=O)C[C@H]1C[C@H]2c3cc(NC(=O)NC4CCCC4)ccc3O[C@H]2[C@@H](CO)O1,.,-9.0,4.0,.,6.5,.,.,.
CCOC(=O)/C(C#N)=C/c1c(N2CCN(c3cccc(Cl)c3)CC2)nc2c(C)cccn2c1=O,.,-13.2,-0.2,.,-12.1,.,.,.
C=CCOc1nc(-c2ccncc2)nc2ccccc12,25.5*,-6.0,3.0,i,0.4,i,-7.9,4.2
CCN(Cc1ccc2c(c1)OCO2)C(=O)/C=C/c1cccc(Br)c1,.,1.9,-1.5,i,-10.2,i,.,.
COc1cc(/C=C(/C#N)c2nc3ccccc3[nH]2)ccc1OCC(=O)Nc1ccccc1C,82.6*,-9.4,5.8,i,-3.4,i,80.1*,106.8*
COc1ccccc1-c1nnc(NC(=O)C(C)C)s1,27.3*,-8.6,4.6,i,3.4,i,-9.4,5.0
SMILES,TLR4-MyD88 BLA,NOD2 RIPK2 PPI,m5-HT2A agonist,TMEM16A inh,TLR9-MyD88 inh,TMEM16A act,TLR4 MyD88 cnf,BLA inh HeLa
COc1cc(/C=C(/C#N)c2nc3ccccc3[nH]2)ccc1OCC(=O)Nc1ccccc1C(C)C,76.8*,-3.1,0.4,i,-2.5,i,79.6*,112.9*
CCCCCCCn1c2c(c(=N)c3ccccc31)CCC2,27.8*,6.5,-3.9,100*,-10.5,-5.1*,30.1*,34.1*
CCN(CC)c1ccc(/C=C/c2nc3ccccc3s2)cc1,56.4*,.,.,i,.,.,48.0*,75.7*
Cc1nnc(SCc2nc3scc(-c4ccccc4)c3c(=O)[nH]2)s1,.,4.3,1.5,i,0.3,i,.,.
CCCCC(=O)Nc1sc2c(c1C(=O)OCC)CCC(C=O)=C2Cl,26.1*,9.5,0.4,i,18.8,i,38.3*,45.4*
CCN(CC)c1ccc2cc(-c3nc4ccccc4[nH]3)c(=O)oc2c1,39.6*,44.7*,0.0,i,37.1*,i,64.1*,78.3*
CCN(CC)c1ccc2cc(-c3nc(-c4ccc(OC)cc4)cs3)c(=O)oc2c1,79.6*,.,.,i,.,.,89.7*,115.2*
Cc1ccccc1CSCCNC(=S)Nc1ccccc1,0.8,-5.7,1.1,i,4.9,i,.,.
COc1ccc(N=C2SCC(=O)N2CCc2ccc(OC)c(OC)c2)cc1,.,-6.6,-5.0,i,-2.6,i,.,.
CC1CCCCC1NC(=O)COC(=O)c1c2c(nc3ccccc13)/C(=C/c1ccco1)CC2 (configuration not stated),60.6*,8.7,2.1,i,-11.9,i,49.2*,85.1*
O=C(Nc1nc2c(s1)COc1ccccc1-2)c1cccs1,13.8,13.2,-5.1,i,5.2,i,.,.
O=S(=O)(Nc1cc2nc3ccccc3nc2n1Cc1ccccc1)c1ccc(Cl)cc1,36.4*,43.8*,-0.8,i,-2.4,i,33.0*,65.6*
Cc1cccc(C(=O)NC(=S)NNC(=O)Cc2ccccc2)c1,-9.2,1.3,5.2,i,-0.7,i,.,.
CCOC(=O)c1c(C)[nH]c(C(=O)C(C)Cl)c1C (configuration not stated),10.8,-8.3,0.3,i,-4.4,i,.,.
O=S(=O)(NCc1ccccc1)c1ccc(Cl)cc1,1.5,-1.7,-7.5,i,4.0,i,.,.
CCCCCCCC#Cc1ccccc1/C=N/S(=O)c1ccc(C)cc1 (configuration not stated),3.0,.,.,i,.,.,.,.
CCc1cccc(NC(=O)CSc2nc(C)cs2)c1,.,-7.0,-13.2,.,-0.8,.,.,.

# Screens from PubChem.
